# Key:
# Details in all cases: Compound Concentration (nM):1000
# [1] = tested on: TNK1
# [2] = tested on: TNK2
# [3] = tested on: TNNI3K
# [4] = tested on: T1, TRKA
# T1 construct: gene NTRK1
# [5] = tested on: T2, TRKB
# T2 construct: gene NTRK2
# [6] = tested on: T3, TRKC
# T3 construct: gene NTRK3
# [7] = tested on: TRPM6
# [8] = tested on: TSSK1B
# [9] = tested on: TSSK3
# [10] = tested on: TTK
# 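Also: KINOMEscan scanMAX binding as percent activity remaining versus control; lower means stronger binding.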
SMILES,Percent Control [1],Percent Control [2],Percent Control [3],Percent Control [4],Percent Control [5],Percent Control [6],Percent Control [7],Percent Control [8],Percent Control [9],Percent Control [10]
COc1cc2ncnc(Nc3ccc4c(cnn4Cc4ccccc4)c3)c2cc1OC.Cl [GW282449A],100%,77%,100%,100%,100%,100%,87%,100%,100%,96%
NS(=O)(=O)c1ccc(Nc2ncc(-c3ccccc3)o2)cc1 [GW572399X],100%,100%,100%,55%,72%,78%,100%,100%,100%,78%
Cl.O=S1CCN(Cc2ccc(-c3ccc4ncnc(Nc5ccc(OCc6ccccc6)c(F)c5)c4c3)o2)CC1 [GW576924A],100%,100%,100%,100%,100%,100%,92%,90%,100%,100%
CN(C)c1cc2c(Nc3ccc4c(cnn4Cc4ccccc4)c3)ncnc2cn1 [GW282974X],93%,84%,100%,65%,92%,93%,92%,100%,99%,87%
NS(=O)(=O)c1ccc(N/N=C2\C(=O)Nc3ccc(C(=O)NCc4ccncc4)cc32)cc1 [GW300657X],100%,100%,96%,7.6%,21%,37%,89%,100%,89%,5.5%
COc1cccc(-c2c[nH]c3c(N/N=C/c4ccncc4)ncnc23)c1 [GW814408X],100%,100%,31%,64%,100%,100%,97%,98%,98%,79%
COc1ccc(COc2ccc(Cc3cnc(N)nc3N)cc2OC)cc1 [GW632580X],73%,77%,90%,4.2%,0.9%,–,89%,100%,83%,85%
COc1ccccc1-c1cc(/C=C2\C(=O)Nc3ncc(Br)cc32)cc(Br)c1O [GW442130X],97%,100%,100%,7.2%,22%,44%,100%,75%,97%,97%
COc1ccc2[nH]c3c4[nH]c5ccc(OC)cc5c4c4c(c3c2c1)C(=O)NC4=O [GW296115X],29%,69%,90%,40%,59%,47%,79%,89%,89%,50%
CCn1c(-c2nonc2N)nc2c(C#CC(C)(C)O)nc(OCCNC)cc21.Cl [GSK949675],100%,100%,100%,100%,100%,100%,100%,90%,14%,91%
CC1=C(C(=O)Nc2ccc3[nH]ncc3c2)C(c2ccc3ccccc3c2)CC(=O)N1 (stereo not drawn) [GSK270822A],68%,62%,100%,66%,73%,63%,82%,97%,43%,92%
Nc1ncnc2occ(-c3ccc(NC(=O)Nc4cc(C(F)(F)F)ccc4F)cc3)c12 [GW770249X],85%,100%,40%,3%,1.6%,0.1%,100%,100%,84%,61%
Cl.O=C(Nc1ccc(Oc2ccc3[nH]c(NC(=O)c4ccccc4)nc3c2)cc1)Nc1cc(C(F)(F)F)ccc1F [GW709042A],66%,100%,55%,27%,35%,29%,100%,100%,100%,87%
COc1cc(N2CCN(C(C)C)CC2)ccc1Nc1nc(Nc2ccc(F)cc2C(=O)NC[C@@H](O)CO)c2cc[nH]c2n1 [GSK1392956A],18%,67%,100%,86%,91%,89%,82%,42%,83%,4.9%
CC(C)COC(=O)c1ccc2c(c1)/C(=C/Nc1ccc(S(N)(=O)=O)cc1)C(=O)N2 [GW416981X],100%,100%,100%,23%,55%,59%,100%,100%,100%,6.3%
CCS(=O)(=O)c1ccc(OC)c(Nc2ncc(-c3cccc(F)c3)o2)c1 [GW621970X],38%,90%,66%,11%,30%,48%,88%,100%,100%,100%
CN(C)CCNC(=O)Nc1ccc(N(C)c2ccnc(Nc3ccc(CS(C)(=O)=O)cc3)n2)cc1.Cl [GW830900A],39%,75%,97%,16%,34%,57%,100%,100%,83%,68%
Cc1cc(O)cc(C)c1/C=C/c1cncc(C(N)=O)c1 [GW435821X],100%,100%,67%,98%,94%,100%,100%,100%,100%,90%
COC(=O)Nc1nc2ccc(Oc3ccc(NC(=O)Nc4cc(C(F)(F)F)ccc4F)cc3)cc2s1.Cl [GW693917A],37%,95%,61%,4.8%,6.2%,4.5%,73%,92%,82%,80%
COc1cc(/C=N/Nc2ncnc3[nH]ncc23)ccc1O [GW578748X],100%,100%,100%,42%,70%,88%,95%,100%,100%,68%

SMILES,Percent Control [1],Percent Control [2],Percent Control [3],Percent Control [4],Percent Control [5],Percent Control [6],Percent Control [7],Percent Control [8],Percent Control [9],Percent Control [10]
O=C(Nc1n[nH]c2nc(-c3ccc(O)cc3)c(Br)cc12)C1CC1 [SB-725317],100%,100%,100%,65%,100%,100%,100%,100%,100%,97%
C/C(Nc1ccc(S(N)(=O)=O)cc1)=C1/C(=O)Nc2ccccc21 [GW335962X],100%,100%,69%,7.9%,25%,42%,84%,100%,75%,12%
COc1cc2ncn(-c3cc(O[C@H](C)c4ccccc4Cl)c(C(N)=O)s3)c2cc1OC [GSK237701A],82%,58%,100%,31%,51%,59%,89%,74%,39%,82%
CN1CCN(C(=O)c2ccc(NC(=O)Nc3ccc(N(C)c4ccnc(Nc5ccc(CS(C)(=O)=O)cc5)n4)cc3)cc2)CC1.Cl [GW830263A],6.7%,6.5%,92%,7.1%,11%,2%,91%,96%,75%,61%
COc1ccc2c(-c3ccnc(Nc4cccc(OC(F)(F)F)c4)n3)cnn2n1 [GW810372X],100%,100%,100%,55%,92%,91%,92%,100%,86%,94%
CCc1ccc(Oc2nccc(-c3c(-c4ccc(F)cc4)ncn3C3CCNCC3)n2)cc1 [SB-242719],80%,82%,100%,86%,98%,98%,100%,99%,90%,80%
CCS(=O)(=O)c1ccc(OC)c(Nc2ncc(-c3cccc(OC)c3)o2)c1 [GW580509X],30%,100%,100%,16%,46%,67%,100%,100%,100%,90%
COc1cc(C=NNc2ncnc3c2cnn3-c2ccccc2)ccc1O [GW513184X],67%,100%,84%,66%,100%,99%,100%,98%,100%,100%
Cl.O=C(O[C@H]1CN[C@H](C#Cc2cc3ncnc(Nc4ccc5c(cnn5Cc5ccccc5)c4)c3s2)C1)N1CCOCC1 [GSK200398A],99%,97%,55%,70%,87%,95%,96%,100%,93%,100%
O=C1Nc2ccc(C(=O)c3ccco3)cc2C1=Cc1cc(Cl)c(O)c(Cl)c1 [GW406108X],79%,100%,100%,33%,75%,61%,95%,100%,87%,30%
Cl.c1ccc(Cc2nc3ccc(Nc4ncnc5ccccc45)cc3[nH]2)cc1 [GR269666A],100%,100%,84%,100%,92%,100%,97%,70%,100%,51%
COc1cc(C)c(N(C)C(=O)CN(C)C)cc1Nc1nc(Nc2cccc(F)c2C(N)=O)c2cc[nH]c2n1 [GSK2219385],83%,100%,100%,87%,100%,100%,100%,100%,100%,71%
COc1cccc(-n2ncc3c(N/N=C/c4ccncc4)ncnc32)c1 [GW784752X],88%,100%,51%,65%,73%,85%,89%,100%,90%,88%
CC1=C(C(=O)Nc2ccc3[nH]ncc3c2)C(c2ccc(Cl)c(Cl)c2)CC(=O)N1 (stereo not drawn) [GSK299115A],82%,79%,100%,72%,97%,68%,87%,93%,77%,89%
NS(=O)(=O)c1ccc(N/N=C2\C(=O)Nc3ccc(Cl)cc32)cc1 [GW280670X],100%,100%,100%,43%,94%,89%,100%,100%,100%,40%
Cl.O=C(Nc1ccc(Oc2ccc3[nH]c(NC(=O)c4ccco4)nc3c2)cc1)Nc1cc(C(F)(F)F)ccc1F [GW683134A],36%,100%,53%,5%,6%,3%,100%,100%,100%,85%
NS(=O)(=O)c1ccc(N/N=C2\C(=O)Nc3ccc(C(=O)NCCc4c[nH]cn4)cc32)cc1 [GW300660X],100%,100%,92%,20%,52%,57%,100%,100%,100%,11%
C[C@@H](Oc1cc(-n2cnc3ccc(OC4CCN(C)CC4)cc32)sc1C(N)=O)c1ccccc1Cl [GSK579289A],76%,86%,100%,49%,82%,91%,88%,71%,100%,69%
NS(=O)(=O)c1ccc(N/N=C2\C(=O)Nc3ccc(-c4cnco4)cc32)cc1 [GW276655],52%,66%,100%,15%,39%,38%,89%,100%,100%,20%
COc1ccc2cc(-c3c(-c4ccncc4)nc(-c4ccc(S(C)(=O)=O)cc4C)n3C)ccc2c1 [SB-633825],57%,61%,100%,73%,70%,60%,71%,74%,57%,91%
